3T3 cytotox: Cytotoxic Profiling in NIH 3T3 Cell Line of Diverse Libraries Using Quantitative High-Throughput Screening; 94,000 compounds, 4.3% hits; NIH 3T3 viability, CellTiter-Glo ATP luminescence, 48-72 h; Potency, µM (highest dose often 96.7 µM), without a hit: at the top dose activity change, negative = cytotoxicity, hits mostly inhibitors; AID 1345082, 2018; note: nearly all actives have a fitted effect of over 55% in size
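Mouse fibroblast NIH 3T3 cells, 400 per well, received compound via pintool and were incubated for 48 or 72 hr prior to CellTiter-Glo ATP luminescence measurement.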
Luciferase inh: Firefly luciferase inhibition profiling of diverse chemical library using quantitative high-throughput screening. 76,000 compounds, 2.5% hits. Potency, µM (top dose mostly 115 µM), usual class: inhibitors. Luciferin 4-monooxygenase (Photinus pyralis), P08659. purified P. pyralis luciferase, luminescence, biochemical; note: nearly all actives have a fitted effect of over 65% in size
Target sequence (P08659 whole entry, looked up): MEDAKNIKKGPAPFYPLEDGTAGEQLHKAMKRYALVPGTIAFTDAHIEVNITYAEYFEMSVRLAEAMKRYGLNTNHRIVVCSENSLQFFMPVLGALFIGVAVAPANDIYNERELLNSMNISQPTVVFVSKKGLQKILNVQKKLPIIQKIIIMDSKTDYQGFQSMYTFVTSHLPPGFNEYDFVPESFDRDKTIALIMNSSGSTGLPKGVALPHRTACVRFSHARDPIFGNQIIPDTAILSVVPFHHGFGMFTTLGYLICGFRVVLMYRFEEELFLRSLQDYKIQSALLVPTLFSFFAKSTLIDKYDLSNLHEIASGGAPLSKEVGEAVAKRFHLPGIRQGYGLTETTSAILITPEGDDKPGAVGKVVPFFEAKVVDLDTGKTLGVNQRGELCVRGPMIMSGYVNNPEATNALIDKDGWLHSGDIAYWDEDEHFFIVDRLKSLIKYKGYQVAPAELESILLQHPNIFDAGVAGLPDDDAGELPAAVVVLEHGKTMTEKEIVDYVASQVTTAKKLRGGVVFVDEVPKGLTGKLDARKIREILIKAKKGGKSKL
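Inhibitors were tested against purified firefly luciferase in a biochemical, low-substrate format (both substrates at 10uM) and luminescence measured with a CCD imager.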
GPT2 inh: Primary qHTS assay for inhibitors of Glutamate pyruvate transaminase 2 (GPT2). Potency, µM (titrated, usually from 57.7 µM), inactives show top-dose activity change, negative = inhibition, most hits filed as inhibitors. Alanine aminotransferase 2 (Homo sapiens), Q8TD30. 100,000 compounds, 0.25% hits. Recombinant GPT2, coupled pyruvate oxidase/HRP Amplex Red fluorescence; note: nearly all actives have a fitted effect of over 60% in size
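Inhibition is scored from Amplex Red fluorescence generated when pyruvate oxidase and HRP act on pyruvate released by GPT2. Reactions contain 10ng/uL enzyme, 250uM a-KG and 2mM L-alanine and run 30 min at room temperature.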
HEK cytotox: Cytotoxic Profiling in HEK 293 Cell Line of Diverse Libraries Using Quantitative High-Throughput Screening | HEK 293 viability, ATP luminescence (CellTiter-Glo), 48-72 h | Potency, µM (highest dose often 115 µM), inactives show top-dose activity change, negative = cytotoxicity, usual class: inhibitors | 94,000 compounds, 6.6% hits | AID 1345083, 2018; note: nearly all actives have a fitted effect of over 60% in size
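250 HEK 293 cells/well; compound by pintool; incubated 48 or 72 hr at 37 degree Celsius; CellTiter-Glo added, 10 min RT, luminescence imaged.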
hNpr1 antagonist: Natriuretic polypeptide receptor (hNpr1) antagonism - Primary qHTS | Potency, µM (highest dose often 46.3 µM), inactives show at the highest dose activity change, negative = inhibition, usual class: inhibitors | 76,000 compounds, 1.6% hits | HEK293 hNpr1 GloSensor cGMP, ANP-stimulated luminescence; calls by dose curve; note: nearly all actives have a fitted effect of over 60% in size
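Compound pre-incubated 30 min at room temperature on GloSensor-loaded HEK293 cells stably carrying hNpr1 and the pGS-40F cGMP biosensor. Stimulation uses hNppA at 0.1 nM final; luminescence is taken at baseline and 20 min post-agonist.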
Numbers without * were called inactive; i = inactive; ? = inconclusive; / = not tested or not shown; [ ] = another dose, or the depositor's remark. This is a sample that favours compounds with a hit; in the whole collection about 10% have one here. Unless noted, calls come from the whole dose curve; as a rule, active = well fitted curve in the direction sought with a large enough effect; inconclusive = small, poorly fitted or top-dose-only effect, or another doubt; inactive = no such curve, though single readings can be large; an effect the other way counts as inactive or inconclusive. % is set by controls: 0 for no effect and ±100 for the full control effect; potency is the fitted concentration of half-maximal effect.

SMILES	3T3 cytotox	Luciferase inh	GPT2 inh	HEK cytotox	hNpr1 antagonist
O=C(CC1CCCCN(Cc2ccccc2)C1=O)Nc1ccc(F)cc1F (stereo unspecified)	-27%	i	5%	?	0%
Cc1cccc(Cl)c1NC(=O)CN1C(=O)NC(c2ccc(Cl)cc2)C2=C1COC2=O (stereo unspecified)	?	i	-5%	32µM*	-13%
Cc1nn(-c2ccccc2)c2c1C(C)N(C1CN(C(=O)NC(C)C)C1)C2=O (stereo unspecified)	?	/	/	-3%	/
C=CCCC(CN1CCCOCC1)Oc1ncc(C)c(N(C)C)n1 (stereo unspecified)	-22%	i	4%	?	-7%
COc1ncccc1-c1cc2c(ccn2CC2CCN(C)CC2)c(N2CCOCC2)n1	45µM*	i	?	89µM*	-13%[70.6 µM]
O=C(COc1ccccc1)N1CCNc2cnc(Nc3cccc(F)c3)nc2C1	?	i	i	?	-8%[70.6 µM]
O=C1[C@@H]2C[C@@H](CN2C2CCOCC2)Oc2ccccc2N1Cc1ccc(OC(F)(F)F)cc1	?	i	-3%	?	-5%
COc1cccc(C(=O)N2CCC(Cc3nc(C(C)C)no3)CC2)c1	?	i	i	?	-16%
Cc1ccc(-n2c(C3CCN(C(=O)Cc4cccc(C)c4)CC3)n[nH]c2=O)cc1	?	i	4%	9%	0%
CC(C)CN(Cc1cccnc1)C1CN(C(=O)CC2CCCCC2)C1	5.6µM*	i	5%	?	-16%
COC1CCN(C(C)=O)CC(=O)N(C)c2ccccc21 (stereo unspecified)	?	/	/	0%	/
COc1ccc2[nH]c3c(c2c1)CCNC31CCN(Cc2ccc(F)c(F)c2)CC1	35µM*	i	-6%	?	-12%
O=C(CNC(=O)c1cccc(-c2ccc(C(F)(F)F)cc2)c1)NCC(F)F	?	/	-7%	?	/
CC[C@H]1CN(Cc2ccc(OC)cc2O)CC[C@H]1CC(=O)N(C)CC#N	-24%[174 µM]	i	-3%[88.5 µM]	-23%[172 µM]	-3%[70.6 µM]
CNC(=O)c1ccc2c(c1)C1(CCN(CC3CC3)C1)CN2Cc1ccccc1 (stereo unspecified)	?	i	1%[88.5 µM]	100µM*	3%[70.6 µM]
O=C(c1nc2cccnc2n(C2CC2)c1=O)N1CCN([S+](=O)([O-])c2cccs2)CC1	-7%	/	i	i	/
COc1ccc(C(=O)NC2CCN(C(=O)c3cc4c(=O)[nH]c(C)cn4n3)CC2)cc1	-8%	i	i	-26%	-3%
CCNC(=O)N1CCOc2ccc(CN3CCOCC3)cc2C1	-14%	i	i	-3%	1%
Cc1ccc(C(=O)NC2CCN(c3nccc(Nc4ccccc4F)n3)CC2)cc1	?	/	1%	22µM*	/
Cc1cccc(-c2nc3ccc(C(=O)N4CCOCC4)cc3o2)n1	22µM*	/	?	32µM*	/
O=C(NCc1cccc(C(F)(F)F)c1)c1nc2sccn2c1-c1cccnc1	?	/	-7%	?	/
CC1(C(=O)NCc2cccnc2)CCc2cnc(NCc3ccccc3)nc21 (stereo unspecified)	35µM*	i	1%[88.5 µM]	-26%[172 µM]	-2%[70.6 µM]
O=C(Cc1ccccn1)N1CCC(C(=O)N2CCCC2c2nc3ccncc3[nH]2)CC1 (stereo unspecified)	-16%	/	i	-11%	/
COCCN1CCCCCC(O)c2cc(C(=O)NCc3ccc(N4CCC(C)CC4)cc3)ccc21 (stereo unspecified)	28µM*	?	i	?	-9%
COCCN1C(=O)[C@@H]2C[C@@H](CN2Cc2ccc(OC(F)(F)F)cc2)Oc2ccccc21	?	i	-21%	?	10%
